Drawing on PubChem BioAssay (Tox21), this text covers Potency for 20 compounds.

Assay [1] is described as follows: qHTS assay to identify small molecule antagonists of the sonic hedgehog signaling (Shh) pathway (AID 1259369; calls by dose curve; further: nearly all actives have a fitted effect of over 45% in size; further: potency means the concentration at half of the fitted maximal effect). Summed up: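 For antagonist detection, the reporter line received test compounds together with conditioned medium, incubated 24hr at 37 C, 5% CO2, then luminescence was recorded following 30min room-temperature luciferase reagent incubation.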
Assay [2] has as its target Estrogen receptor beta (Homo sapiens) (UniProt Q92731). In words: qHTS assay to identify small molecule agonists of the estrogen receptor beta (ER-beta) signaling pathway (AID 1259377; active means well fitted activation curve with a large enough effect in the signal ratio in the repeat runs, not every such curve was filed as active; the % refers to the signal ratio; further: potency means the concentration at half of the fitted maximal effect). Summed up:
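A UAS-controlled beta-lactamase reporter in ER-beta-UAS-bla HEK293T cells reports receptor activation. Compounds act for 16 hr at 37C in 2% charcoal-stripped serum, and a FRET substrate is read by fluorescence after 2 hours.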

The target is the same in assay [3]. In words: qHTS assay to identify small molecule antagonists of the estrogen receptor beta (ER-beta) signaling pathway (AID 1259378; active means well fitted inhibition curve with a large enough effect in the signal ratio in the repeat runs, not every such curve was filed as active; the % refers to the signal ratio; further: potency means the concentration at half of the fitted maximal effect). Summed up:
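Antagonist mode: compounds added to beta-lactamase reporter HEK293T ER-beta-UAS cells stimulated with E2 (1nM final), 16 hr at 37C. LiveBLAzer B/G FRET substrate, 2 hours room temperature, fluorescence read-out.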

Assay [4] in a line: qHTS assay to identify small molecule agonists of the androgen receptor (AR) signaling pathway in the presence of an antagonist - cell viability counter screen (AID 1259379). Further: nearly all actives have a fitted effect of over 25% in size. Further: potency means the concentration at half of the fitted maximal effect. In a few lines:
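Seed MDA-kb2 at 3,000 cells/well; incubate 5 hr, 37C, 0% CO2. Add nilutamide to 3.0uM final, then pin compounds at 15 concentrations. Incubate 16 hr. Add CellTiter-Fluor at 15 hr, read fluorescence after 1 hr.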

A short description of assay [5]: qHTS assay to identify small molecule agonists of the estrogen receptor beta (ER-beta) signaling pathway - cell viability counter screen (AID 1259380). Further: nearly all actives have a fitted effect of over 30% in size. Further: potency means the concentration at half of the fitted maximal effect. Summed up: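 CellTiter-Glo read, 30 min RT, same wells as bla assay; cells ER-beta-UAS-bla HEK293T; 16 hr compound, 37C; medium 2% charcoal-stripped FBS.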
Assay [6] is described as follows: qHTS assay to identify small molecule antagonists of the estrogen receptor beta (ER-beta) signaling pathway - cell viability counter screen (AID 1259382). Further: nearly all actives have a fitted effect of over 55% in size. Further: potency means the concentration at half of the fitted maximal effect. In a few lines:
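In this multiplexed counter screen, cells were seeded at 2,000 per well in medium with 2% charcoal-stripped FBS and incubated 6 hr before compound and 1nM final E2 were added. Sixteen hours later, ATP-based luminescence reported viability.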

Assay [7] is described as follows: qHTS assay to identify small molecule agonists or antagonists of the thyroid stimulating hormone receptor (TSHR) signaling pathway - wild type cell line counter screen (AID 1259384; calls by dose curve). In a few lines:
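Counter screen in untransfected Hek293: compounds (15-point titration, triplicate) plus phosphodiesterase inhibitor Ro20-1724 added after 18 h plating; 30 min RT. Intracellular cAMP via competitive d2/cryptate immunoassay, 1 h incubation.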

Assay [8] deals with Thyrotropin receptor (Homo sapiens) (UniProt P16473). In words: qHTS assay to identify small molecule antagonists of the thyroid stimulating hormone receptor (TSHR) signaling pathway (AID 1259385; calls by dose curve; further: nearly all actives have a fitted effect of over 20% in size; further: potency means the concentration at half of the fitted maximal effect). Summed up: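 Antagonist mode: compound-treated TSHR-expressing HEK293 cells were stimulated with 1.5 ng/mL TSH (final) in presence of Ro20-1724 for 30 min at RT. HTRF cAMP detection after 1 h; each compound tested at 15 concentrations, triplicate.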

Assay [9] can be described thus: qHTS assay to identify small molecule agonists of the estrogen receptor alpha (ER-alpha) signaling pathway in the presence of an antagonist - cell viability counter screen (AID 1259386).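 Further: cells exposed to compounds for 22 h at 37 °C before the viability read; nearly all actives have a fitted effect of over 30% in size.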 Further: potency means the concentration at half of the fitted maximal effect. In a few lines:
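Viability counter screen using VM7Luc4E2 (full-length ER-alpha, four ERE-luciferase). The cells were treated with compounds alongside ICI-182,780 10.0nM for 22hr, and live-cell protease fluorescence was quantified with CellTiter-Fluor.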

Assay [10] has as its target Estrogen receptor (Homo sapiens) (UniProt P03372). In words: qHTS assay to identify small molecule agonists of the estrogen receptor alpha (ER-alpha) signaling pathway in the presence of an antagonist (AID 1259383; calls by dose curve; further: top concentration of the series differs between compounds; nearly all actives have a fitted effect of over 15% in size). In a few lines: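 Stably transfected VM7Luc4E2 reporter cells, kept 5 days in charcoal-stripped serum, received ICI-182,780 at 10.0nM final before compound addition. Following 22hr incubation at 37C and 5% CO2, luciferase signal was read by luminescence.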

Values joined by “and” are separate entries in the source; they are usually repeats but may differ in a detail not shown here. Identical values can stand only once. Records with an inconclusive call do not appear. More than one record can exist for a structure, and the calls need not agree. Active and inactive are the calls of the source. Unless noted, the call rests on the fitted dose curve; in most records, active means well fitted curve in the direction sought with a large enough effect in the repeat runs; inconclusive means weak or mixed curves; inactive means no such curve, though single readings can be large; an effect the other way counts as inactive or inconclusive.
On the % scale 0 is the no-effect control and ±100 the full control effect.

Chain of Thyrotropin receptor (Homo sapiens) (P16473 whole entry, looked up): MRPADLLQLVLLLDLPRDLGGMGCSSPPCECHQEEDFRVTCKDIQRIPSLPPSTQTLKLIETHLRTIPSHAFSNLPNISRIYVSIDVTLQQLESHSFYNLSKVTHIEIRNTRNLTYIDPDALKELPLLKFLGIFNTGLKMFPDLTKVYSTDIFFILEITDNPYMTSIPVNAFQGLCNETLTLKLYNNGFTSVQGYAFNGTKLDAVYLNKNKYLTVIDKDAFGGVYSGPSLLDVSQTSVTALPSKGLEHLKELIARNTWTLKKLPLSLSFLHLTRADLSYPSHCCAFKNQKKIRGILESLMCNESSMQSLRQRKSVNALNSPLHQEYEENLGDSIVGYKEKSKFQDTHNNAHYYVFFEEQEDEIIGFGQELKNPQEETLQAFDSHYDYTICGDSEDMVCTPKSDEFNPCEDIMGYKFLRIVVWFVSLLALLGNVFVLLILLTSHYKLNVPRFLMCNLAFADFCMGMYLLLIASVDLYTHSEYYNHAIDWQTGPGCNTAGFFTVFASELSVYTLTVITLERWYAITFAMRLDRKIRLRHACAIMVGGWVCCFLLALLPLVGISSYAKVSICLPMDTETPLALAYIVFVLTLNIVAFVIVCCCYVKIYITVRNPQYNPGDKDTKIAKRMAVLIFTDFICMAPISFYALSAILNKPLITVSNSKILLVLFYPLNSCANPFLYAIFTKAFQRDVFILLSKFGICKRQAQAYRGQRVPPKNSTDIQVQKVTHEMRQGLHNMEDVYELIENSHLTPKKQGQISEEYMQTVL
Chain of Estrogen receptor (Homo sapiens) (P03372 whole entry, looked up): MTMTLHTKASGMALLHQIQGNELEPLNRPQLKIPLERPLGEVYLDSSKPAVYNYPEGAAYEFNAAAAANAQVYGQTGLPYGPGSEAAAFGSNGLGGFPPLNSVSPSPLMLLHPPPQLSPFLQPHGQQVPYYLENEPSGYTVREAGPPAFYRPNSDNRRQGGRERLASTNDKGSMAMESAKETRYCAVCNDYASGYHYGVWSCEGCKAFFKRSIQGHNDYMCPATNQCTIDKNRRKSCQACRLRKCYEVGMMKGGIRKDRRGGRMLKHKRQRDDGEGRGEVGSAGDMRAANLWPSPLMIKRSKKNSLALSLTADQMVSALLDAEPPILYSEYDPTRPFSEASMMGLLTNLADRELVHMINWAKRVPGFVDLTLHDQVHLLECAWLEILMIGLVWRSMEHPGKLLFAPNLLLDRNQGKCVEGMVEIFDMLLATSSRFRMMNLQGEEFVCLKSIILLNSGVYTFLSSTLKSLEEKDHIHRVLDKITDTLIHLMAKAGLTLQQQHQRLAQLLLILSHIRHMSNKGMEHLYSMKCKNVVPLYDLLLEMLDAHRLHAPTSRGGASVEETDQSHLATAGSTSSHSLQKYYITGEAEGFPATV
Chain of Estrogen receptor beta (Homo sapiens) (Q92731 whole entry, looked up): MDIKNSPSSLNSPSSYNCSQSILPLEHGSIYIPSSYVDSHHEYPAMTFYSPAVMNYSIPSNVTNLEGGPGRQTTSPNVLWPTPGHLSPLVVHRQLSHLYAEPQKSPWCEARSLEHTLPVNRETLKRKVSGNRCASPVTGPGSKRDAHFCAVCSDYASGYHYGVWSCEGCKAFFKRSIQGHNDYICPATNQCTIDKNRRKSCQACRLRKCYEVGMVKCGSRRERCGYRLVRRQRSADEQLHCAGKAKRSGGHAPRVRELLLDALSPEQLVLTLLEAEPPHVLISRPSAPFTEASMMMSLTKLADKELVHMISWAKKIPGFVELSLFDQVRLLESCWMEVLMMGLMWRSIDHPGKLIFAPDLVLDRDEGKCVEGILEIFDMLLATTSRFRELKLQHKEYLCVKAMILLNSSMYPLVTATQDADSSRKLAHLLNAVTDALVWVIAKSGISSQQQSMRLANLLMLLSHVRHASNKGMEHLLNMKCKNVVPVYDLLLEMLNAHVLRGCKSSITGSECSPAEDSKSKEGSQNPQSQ

Consider `NC1CCCCC1`, for which the Potency entry in assay [1], in [3], in assay [4], in [5], in assay [6] and in assay [7] was “inactive” each time. For the same compound, the Potency entry in assay [8] and in assay [9] was “inactive” each time. The Potency in assay [2] is 2.75 µM (active) and inactive.
For the compound `CCCCCCCC(=O)OCC(COC(=O)CCCCCCC)OC(=O)CCCCCCC`, the Potency entry in assay [1], in assay [2], in assay [3], in assay [4], in [5] and in assay [6] was “inactive” each time. Moreover, the Potency result in assay [7], in assay [8] and in assay [9] was “inactive” throughout.
Take `OC[C@H]1O[C@H](O[C@]2(CCl)O[C@H](CCl)[C@@H](O)[C@@H]2O)[C@H](O)[C@@H](O)[C@H]1Cl`: the Potency result in [1], in assay [2], in [3], in assay [4], in [5] and in assay [6] was “inactive” in each case. The Potency result in [7], in assay [8] and in assay [9] was “inactive” throughout.
On to `NS(=O)(=O)O`, for which the Potency entry in [1], in assay [2], in assay [3], in [4], in assay [5] and in assay [6] was “inactive” in each case. Moreover, the Potency entry in [9] is “inactive”.
Regarding `Nc1c2c(nc3ccccc13)CCCC2`, the Potency in [1] was 8.63 µM (active) and 13.7 µM (active). The Potency result in assay [2], in assay [3], in [4], in assay [5], in [6] and in assay [10] was “inactive” each time. The Potency result in assay [7], in assay [8] and in assay [9] was “inactive” throughout.
Turning to `Nc1c(N=Nc2ccc(-c3ccc(N=Nc4cc(S(=O)(=O)O)c5ccccc5c4N)cc3)cc2)cc(S(=O)(=O)O)c2ccccc12`, the Potency result in assay [1], in assay [2] and in assay [6] was “inactive” in each case. For the same compound, the Potency in assay [4] was 24.3 µM (active); in assay [9] it was 17.2 µM (active).
As to `CNNCc1ccc(C(=O)NC(C)C)cc1`, the Potency entry in assay [1], in [2], in [3], in assay [4], in assay [5] and in assay [6] was “inactive” throughout. For the same compound, the Potency result in assay [7], in [8] and in assay [9] was “inactive” in each case.
Take `CC1(C)O[C@@H]2C[C@H]3[C@@H]4CCC5=CC(=O)C=C[C@]5(C)[C@@]4(F)[C@@H](O)C[C@]3(C)[C@]2(C(=O)CO)O1`: the Potency result in assay [1], in [2], in assay [3], in [4], in assay [5] and in assay [6] was “inactive” each time. Moreover, in assay [9], the Potency result is “inactive”.
For `CCCCOC(=O)c1ccc(O)cc1`, the Potency result in assay [1], in assay [2], in assay [4], in assay [5], in [6] and in assay [7] was “inactive” throughout. For the same compound, the Potency entry in [8] and in assay [9] was “inactive” throughout. The Potency in assay [3] is 19.3 µM (active).
Consider `Cc1c(C(=O)O)c(O)cc2c1C(=O)c1c(O)c([C@@H]3O[C@H](CO)[C@@H](O)[C@H](O)[C@H]3O)c(O)c(O)c1C2=O`, for which the Potency entry in [1], in assay [2], in assay [3], in [5], in assay [6] and in assay [10] was “inactive” throughout. In addition, the Potency is 18.9 µM (active) and 15.4 µM (active) in [4]; 26.6 µM (active) and 15.4 µM (active) and 13.3 µM (active) in assay [9].
Turning to `O=S1(=O)OC(c2ccc(O)cc2)(c2ccc(O)cc2)c2ccccc21`, the Potency is 27.3 µM (active) and inactive in assay [1]; 30.6 µM (active) and 19.3 µM (active) and 10.6 µM (active) in [4]; 19.3 µM (active) and 17.2 µM (active) and 13.3 µM (active) in assay [9]. The Potency entry in assay [2], in [3], in assay [5] and in [6] was “inactive” in each case.
Regarding `CCCc1cc(=O)[nH]c(=S)[nH]1`, the Potency entry in [1], in [4], in assay [5], in assay [6], in assay [7] and in [8] was “inactive” each time. Besides, in assay [9], the Potency result is “inactive”.
In the case of `O=C1NC(=O)C(c2ccccc2)(c2ccccc2)N1`, the Potency entry in assay [1], in assay [4], in assay [5], in assay [6], in assay [7] and in assay [8] was “inactive” in each case. Further, the Potency result in [9] was “inactive”.
Take `NC(CO)(CO)CO`: the Potency entry in assay [1], in assay [4], in assay [5], in assay [6], in assay [7] and in assay [8] was “inactive” each time. Further, in assay [9], the Potency result was “inactive”.
In the case of `CC/C(=C(\c1ccccc1)c1ccc(OCCN(C)C)cc1)c1ccccc1`, the Potency is 23.7 µM (active) [middle of 4 runs] in [1]; 69 µM (active) and 48.9 µM (active) and 48.6 µM (active) in assay [4]; 24.5 µM (active) [middle of 5 runs] in [5]; 27.3 µM (active) and 21.9 µM (active) and 29.8 µM (active) in [6]; 61.5 µM (active) and 21.1 µM (active) in assay [8]; “inactive and 61.6 µM (active)” in [9]. In assay [7], the Potency result is “inactive”.
As for `CCCCCCCCCCCC[N+](C)(C)Cc1ccccc1`, the Potency was 2.13 µM (active) and 419 nM (active) and 3.76 µM (active) in assay [1]; 23.9 µM (active) and 33.3 µM (active) and 26.6 µM (active) in assay [4]; 30 µM (active) and 29.7 µM (active) and 10.6 µM (active) in assay [5]; 26.8 µM (active) and 37.4 µM (active) and 11.9 µM (active) in assay [6]; 67.3 µM (active) and 74.5 µM (active) and inactive in assay [9]. In addition, the Potency result in assay [7] and in assay [8] was “inactive” throughout.
Regarding `Cc1cc(=O)oc2cc(O)ccc12`, in assay [1], the Potency was 15.4 µM (active) and 17.2 µM (active) and inactive. Besides, the Potency entry in assay [4], in assay [5], in assay [6], in [7], in assay [8] and in [9] was “inactive” in each case.
Turning to `CC(=O)C(=O)O`, the Potency result in assay [1], in [4], in assay [5], in assay [6], in assay [7] and in assay [8] was “inactive” each time. In assay [9], the Potency entry is “inactive”.
`O=C(O)c1ccccc1`: the Potency result in assay [1], in assay [4], in assay [5], in [6], in assay [7] and in [8] was “inactive” in each case. The Potency entry in assay [9] is “inactive”.
With `CN(N=O)C(=O)N[C@@H]1[C@@H](O)[C@H](O)[C@@H](CO)O[C@@H]1O`, the Potency entry in [1], in assay [4], in assay [5], in assay [6], in assay [7] and in [8] was “inactive” in each case. The Potency result in assay [9] is “inactive”.
